Potency data for 40 compounds are collected here from PubChem BioAssay (Tox21).

Inconclusive results are not listed. A call without a number means that no potency is given here. Active and inactive are the calls of the source. The call rests on the fitted dose curve; in most records, active means well fitted activation curve with a large enough effect in the repeat runs; inconclusive means weak or mixed curves; inactive means flat fitted curve, though single readings scatter.
Potency means the concentration at half of the fitted maximal effect.

The experiment in a line: A CellTox Green Cytotoxicity Assay to monitor cytotoxicity in HEK293 cells - 16 hour (AID 1224888). Further: nearly all actives have a fitted effect of over 35% in size. Particulars: CellTox Green fluorescence; series mostly up to 76.8 µM. From the text: National Center for Advancing Translational Sciences [NCATS]
NIH Chemical Genomics Center [NCGC]
U.S. Environmental Protection Agency [EPA]
National Institutes of Environmental Health Sciences [NIEHS]
National Toxicology Program [NTP]
Cell-based models are critical for drug discovery. Determining the natural cytotoxic effects resulting from test compounds is an essential research activity. A CellTox Green Cytotoxicity Assay to monitor cytotoxicity in real time of continues cell culture during 40 hours of the compound treatment was used to screen Tox21 10K library compounds in Hek293 cells. CellTox Green Cytotoxicity Assay is a nonlytic, homogeneous, biofluorescent method to measure cytotoxicity in cell culture after experimental manipulation. The assay system uses a proprietary asymmetric cyanine dye that is excluded from viable cells but preferentially stains the dead cell's DNA. […] Viable cells produce no appreciable increases in fluorescence. Therefore, the fluorescence signal produced by the binding interaction with dead cell DNA is proportional to cytotoxicity.
The mixture of Hek293 cell suspension and reagents were dispensed at 600cells/6 ul/well in 1536-well tissue culture treated black solid bottom plates using a Multidrop dispenser. After the assay plates were incubated at a 37 C/5% CO2 incubator for 5 hours, 23 nL of compounds dissolved in DMSO, positive and negative controls was transferred to the assay plate by a pintool work station. The plates were incubated at 37 C for 40 hours. The fluorescence intensity were measured at 0h, 8h, 16h, 24h, 32h and 40h time points using ViewLux plate reader during compound treatment.
`Oc1c(Cl)cccc1Cl`: the Potency result was “inactive”.

Turning to `CC(C)(C)C(=O)C(Oc1ccc(Cl)cc1)n1cncn1` (stereo not given), the Potency entry was “inactive”.

`O=S(=O)(O)C(F)(F)C(F)(F)C(F)(F)C(F)(F)C(F)(F)C(F)(F)F`: the Potency result was “inactive”.

As to `CCCCP(CCCC)CCCC`, the Potency result is “inactive”.

On to `N#CCBr`, for which the Potency entry is “inactive”.

On to `COC(=O)C1=CCCN(C)C1`, for which the Potency result was “inactive”.

`O=C1CN2CCOC2(c2ccccc2Cl)c2cc(Cl)ccc2N1` (stereo not given): the Potency entry is “inactive”.

With `N#CCCC#N`, the Potency entry is “inactive”.

`CC(CC(C#N)(c1ccccc1)c1ccccc1)N(C)C` (stereo not given): the Potency result is “inactive”.

For `O=c1oc2ccccc2c(O)c1C1CCCc2ccccc21` (stereo not given), the Potency entry is “inactive”.

With `Cc1ncc2n1-c1ccc(Cl)cc1C(c1ccccc1F)=NC2`, the Potency entry is “inactive”.

Turning to `ClC(Cl)Br`, the Potency entry is “inactive”.

In the case of `C[C@]1(O)CC[C@H]2[C@@H]3CCC4=CC(=O)CC[C@]4(C)[C@@]3(F)[C@@H](O)C[C@@]21C`, the Potency result is “inactive”.

As for `CC(C(O)c1ccccc1)N(C)C/C=C/c1ccccc1` (stereo not given), the Potency entry was “inactive”.

Take `C=CCC1=C(C)[C@@H](OC(=O)[C@@H]2[C@@H](C=C(C)C)C2(C)C)CC1=O`: the Potency entry is “inactive”.

Take `CCCCc1c(C)nc(NCC)[nH]c1=O`: the Potency entry is “inactive”.

Consider `NC(=S)C(N)=S`, for which the Potency entry is “inactive”.

As for `COC(=O)c1ccccc1S(=O)(=O)NC(=O)Nc1nc(C)cc(C)n1`, the Potency result was “inactive”.

Turning to `CCC(Cl)[N+](=O)[O-]` (stereo not given), the Potency entry was “inactive”.

`c1cc[c]([Hg][c]2ccccc2)cc1`: the Potency entry is “inactive”.

On to `CN1CCN(C(=O)O[C@H]2c3nccnc3C(=O)N2c2ccc(Cl)cn2)CC1`, for which the Potency result was “inactive”.

In the case of `O=[N+]([O-])c1cc(Cl)c(Cl)c(Cl)c1`, the Potency is 21.7 µM (active).

Regarding `Cc1coc2c1CCC(C)C2` (stereo not given), the Potency entry is “inactive”.

For `CC1(C)CON(Cc2ccccc2Cl)C1=O`, the Potency entry is “inactive”.

As for `CCOC(=O)NC(=S)Nc1ccccc1NC(=S)NC(=O)OCC`, the Potency result is “inactive”.

Take `CN(C)CCc1ccc(O)cc1`: the Potency entry was “inactive”.

Consider `c1coc(-c2nc3ccccc3[nH]2)c1`, for which the Potency entry was “inactive”.

As to `CC(Cl)(Cl)[N+](=O)[O-]`, the Potency entry is “inactive”.

For `C#CCN1C(=O)COc2cc(F)c(N3C(=O)C4=C(CCCC4)C3=O)cc21`, the Potency result was “inactive”.

`CNC(=O)Oc1c(C(C)(C)C)cc(C)cc1C(C)(C)C`: the Potency result was “inactive”.

Consider `COP(N)(=S)Oc1ccccc1C(=O)OC(C)C` (stereo not given), for which the Potency entry was “inactive”.

With `ClCC(Cl)Cl`, the Potency entry was “inactive”.

Consider `Cc1cccc(C#N)c1`, for which the Potency result is “inactive”.

Regarding `Cc1ncsc1CCCl`, the Potency entry is “inactive”.

For `CC1CCCCC1NC(=O)Nc1ccccc1` (stereo not given), the Potency result was “inactive”.

For `ClC(Br)Br`, the Potency entry is “inactive”.

Turning to `CC(=O)[C@H]1CC[C@H]2[C@@H]3CC[C@H]4C[C@H](O)CC[C@]4(C)[C@H]3C(=O)C[C@]12C`, the Potency result is “inactive”.

Turning to `COCC(=O)N(c1c(C)cccc1C)N1CCOC1=O`, the Potency entry is “inactive”.

In the case of `CCOc1nc(C(Cl)(Cl)Cl)ns1`, the Potency entry is “inactive”.

As for `OCCBr`, the Potency entry is “inactive”.
